PubChem BioAssay

Test: RAM pathway blockade in budding yeast – dse1pr::URA3 reporter, 5-FOA selection, pilot screen (AID 869);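 also: 0% = DMSO wells with no growth and 100% = 10 µM 1-NA-PP1 with full growth; RAM network block rescues cells from 5-FOA so hits raise OD615 growth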
Conditions: S. cerevisiae dse1pr::URA3 5-FOA growth, OD615, 2 d; at 10 µM; stronger effect = higher value; strain carries analog-sensitive mutant Cbk1 kinase;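 active = inhibition over a set limit, the all-compound mean plus 3 SD, in both replicate runs; inconclusive = over that limit in just one replicate run; inactive = at or under that limit in both runs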

inhibition, inactive:
COc1ccc2cc(CCNC(=O)c3c(-c4ccccc4Cl)noc3C)c(=O)[nH]c2c1 1.02%, CCOc1ccc(S(=O)(=O)N2CCN(S(=O)(=O)c3ccc(OCC)cc3)C(C)C2)cc1 (stereo unspecified) 1.27%, Cc1occc1-c1nnc(SCCCC(=O)c2ccc(F)cc2)n1C 1.5%, Cc1ccc(CCN2CC(C(=O)NCc3cccnc3)CC2=O)cc1 (stereo unspecified) 2.59%, COc1ccccc1OCC(=O)Nc1ccc(S(=O)(=O)N2CCCCCC2)cc1 2.08%, CCN(c1ccccc1)S(=O)(=O)c1ccc(N)cc1 2.56%, CCOc1cccc(C(=O)Nc2nnc(-c3ccco3)s2)c1 3.44%, c1ccc2c(c1)CCCN2c1nc2ccccc2n2cnnc12 1.44%, O=C(CN1CCN(c2ccccc2F)CC1)c1ccc2cc[nH]c2c1 2.02%, Cc1cccc(OCc2nnc(SCC(=O)NCCc3ccccc3)o2)c1 3.1%, C=C(C)c1cccc(C(C)(C)NC(=O)N2CCN(c3ccccn3)CC2)c1 1.06%, Cc1ccc(S(=O)(=O)NCc2ccco2)cc1C 0.075%, COc1ccc(C(=O)NCC(c2cccnc2)N2CCN(c3ccccc3)CC2)cc1OC (stereo unspecified) 1.5%, O=C(Cn1ncc2c1-c1ccccc1OC2)Nc1ccc(S(=O)(=O)N2CCCCC2)cc1 0.655%, CC1CCCN(c2ncnc3c2cnn3-c2ccc(Cl)cc2)C1 (stereo unspecified) -1.04%, CCOC(=O)N1CCC(NC(=O)C2CCCCN2S(=O)(=O)c2ccc(F)cc2)CC1 (stereo unspecified) 0.405%
